Measured values as given in PubChem BioAssay (EPA / NIEHS).
“And” between values parts separate entries of the source, which are not always exact repeats. Equal entries are not always repeated. Records with an inconclusive call do not appear. More than one record can exist for a structure, and the calls need not agree. The source made the active and inactive calls. Rule for the calls, unless noted: active = hit-call score of the fitted dose curve at least 0.9, where 1 is the maximum; inactive = score below 0.9.

Tests used:
[1] = read-out: E-selectin (Homo sapiens) (UniProt P16581); experiment: BSK_3C_Eselectin: BioMAP Diversity Plus: 3C Assay for Eselectin Biomarker Activity (AID 2283015); settings: primary human endothelial cells (HUVEC); actives raise or lower the signal
Summary of the method: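 Primary human umbilical vein endothelial cells (3C system), read 24 h after compound addition; E-selectin measured by ELISA. Bidirectional curve fitting against DMSO baseline; cytotoxicity by parallel SRB total-protein staining.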

[2] = read-out: Interleukin-1 alpha (IL1a), IL1A (gene 3552); experiment: BSK_BE3C_IL1a: BioMAP Diversity Plus: BE3C Assay for Interleukin-1 alpha (IL1a) Biomarker Activity (AID 2283016); settings: primary human bronchial epithelial cells; actives raise or lower the signal
Summary of the method: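 BE3C primary human bronchial epithelium; cpd 24 h; IL-1a by ELISA; bidirectional fit vs DMSO; parallel SRB (0.1% SRB, 10% TCA fix, 560 nm) for cytotoxicity.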

[3] = read-out: Monocyte Chemoattractant Protein-1 (MCP1), CCL2 (gene 6347); experiment: BSK_3C_MCP1: BioMAP Diversity Plus: 3C Assay for Monocyte Chemoattractant Protein-1 (MCP1) Biomarker Activity (AID 2283017); settings: primary human endothelial cells (HUVEC); actives raise or lower the signal
Summary of the method: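 Human umbilical vein endothelial cells (3C system) exposed to chemicals for 24 h; MCP-1 quantified by ELISA against the DMSO baseline with bidirectional fitting, and parallel SRB staining used to assess cytotoxicity.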

[4] = read-out: Monocyte Chemoattractant Protein-1 (MCP1), CCL2 (gene 6347); experiment: BSK_4H_MCP1: BioMAP Diversity Plus: 4H Assay for Monocyte Chemoattractant Protein-1 (MCP1) Biomarker Activity (AID 2283018); settings: primary human endothelial cells (HUVEC); actives raise or lower the signal
Summary of the method: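 ELISA read-out of MCP-1 from human vascular endothelial primary cells taken at 24 hours after compound exposure. Activity was fitted in both directions relative to DMSO, which served as negative control.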

[5] = read-out: Human Leukocyte Antigen - DR isotype (HLADR), HLA-DRA (gene 3122); experiment: BSK_3C_HLADR: BioMAP Diversity Plus: 3C Assay for Human Leukocyte Antigen - DR isotype (HLADR) Biomarker Activity (AID 2283019); settings: primary human endothelial cells (HUVEC); actives raise or lower the signal
Summary of the method: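 HUVEC monoculture, HLA-DR measured by ELISA 24 h after chemical dosing. Fitted bidirectionally against DMSO baseline; parallel SRB staining assessed cytotoxicity, with 3C proliferation read by SRB at 48 h.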

[6] = read-out: Interleukin-8 (IL8), CXCL8 (gene 3576); experiment: BSK_3C_IL8: BioMAP Diversity Plus: 3C Assay for Interleukin-8 (IL8) Biomarker Activity (AID 2283020); settings: primary human endothelial cells (HUVEC); actives raise or lower the signal
Summary of the method: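 ELISA read-out of IL-8 from human umbilical vein endothelium, measured 24 h after chemical dosing. Activity is expressed relative to DMSO negative control, with both increases and decreases fitted.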

[7] = read-out: Monokine induced gamma interferon (MIG), CXCL9 (gene 4283); experiment: BSK_3C_MIG: BioMAP Diversity Plus: 3C Assay for Monokine induced gamma interferon (MIG) Biomarker Activity (AID 2283021); settings: primary human endothelial cells (HUVEC); actives raise or lower the signal;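 for AC50: MIG protein level measured by immunoassay in the treated endothelial cultures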
Summary of the method: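 Read-out is ELISA detection of MIG on human umbilical vein endothelial cells, taken 24 h after dosing. Gain or loss of signal was scored relative to DMSO controls using bidirectional curve fitting.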

[8] = biological target: human Vitamin D Receptor (VDR), VDR (gene 7421) (UniProt P11473); experiment: ATG_VDR_TRANS: Attagene TRANS-FACTORIAL HepG2 Assay for human Vitamin D Receptor (VDR) (AID 2283022; active = hit-call score of the fitted dose curve at least 0.9, where 1 is the maximum)
Sequence of human Vitamin D Receptor (VDR), VDR (gene 7421) (P11473 whole entry, looked up, the tested form may be a part): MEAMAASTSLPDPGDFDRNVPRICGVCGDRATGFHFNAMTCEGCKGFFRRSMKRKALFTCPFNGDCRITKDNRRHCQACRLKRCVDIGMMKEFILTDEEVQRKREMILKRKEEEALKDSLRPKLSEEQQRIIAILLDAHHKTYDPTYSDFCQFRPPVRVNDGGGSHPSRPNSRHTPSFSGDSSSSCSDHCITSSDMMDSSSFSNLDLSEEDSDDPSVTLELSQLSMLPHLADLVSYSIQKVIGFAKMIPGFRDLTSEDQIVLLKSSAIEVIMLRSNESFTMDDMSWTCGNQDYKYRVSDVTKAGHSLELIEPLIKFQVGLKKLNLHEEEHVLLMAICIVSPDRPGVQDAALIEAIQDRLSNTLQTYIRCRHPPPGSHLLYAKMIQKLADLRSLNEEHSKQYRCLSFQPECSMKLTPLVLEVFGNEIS
Summary of the method: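 HepG2 cells were transiently transfected with GAL4-UAS reporter units and a chimeric VDR-Gal4 construct, then dosed for 24 hours. Reporter mRNA was quantified by RT-PCR, fluorescent labeling, HpaI digestion and capillary electrophoresis; gain of signal analysed vs DMSO.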

[9] = BSK_3C_SRB: Viability Assessment in the BioMAP Diversity Plus: 3C Assay (AID 2283023); settings: primary human endothelial cells (HUVEC);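 note: fitted both ways against DMSO so a hit may be signal rise or drop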
Summary of the method: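 Human umbilical vein endothelial cells in the 3C system, treated 24 h. Total protein measured by 0.1% sulforhodamine B staining after 10% TCA fixation, read at 560 nm; bidirectional fit versus DMSO.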

[10] = read-out: Matrix Metallopeptidase 1 (MMP1), MMP1 (gene 4312); experiment: BSK_BE3C_MMP1: BioMAP Diversity Plus: BE3C Assay for Matrix Metallopeptidase 1 (MMP1) Biomarker Activity (AID 2283024); settings: primary human bronchial epithelial cells; actives raise or lower the signal
Summary of the method: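 Human bronchial epithelial cells (BE3C system) exposed to compound for 24 h; MMP1 then quantified by ELISA. Activity was fitted in both directions relative to DMSO.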

[11] = read-out: Pselectin, SELP (gene 6403); experiment: BSK_4H_Pselectin: BioMAP Diversity Plus: 4H Assay for Pselectin Biomarker Activity (AID 2283026); settings: primary human endothelial cells (HUVEC); actives raise or lower the signal
Summary of the method: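 ELISA read-out of P-selectin on human umbilical vein endothelium after 24 h of dosing. Values derive from bidirectional fitting relative to DMSO. Parallel SRB protein staining flagged overt cytotoxicity.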

[12] = BSK_4H_SRB: Viability Assessment in the BioMAP Diversity Plus: 4H Assay (AID 2283027); settings: primary human endothelial cells (HUVEC);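 note: cells exposed to compound for 24 h before staining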;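 for AC50: curves fitted both ways versus DMSO so AC50 may be loss or gain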
Summary of the method: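 Absorbance at 560 nm of SRB-stained total protein served as the viability read-out in confluent primary human umbilical vein endothelium 24 h after chemical treatment. Curves were fitted bidirectionally against DMSO as negative control.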

[13] = BSK_BE3C_SRB: Viability Assessment in the BioMAP Diversity Plus: BE3C Assay (AID 2283028); settings: primary human bronchial epithelial cells;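 for AC50: fitted both ways so AC50 may mark signal gain or loss versus DMSO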
Summary of the method: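 Human bronchial epithelial primary cells in confluent culture, 24 h after chemical dosing; total protein by 0.1% SRB staining after 10% TCA fixation, read at 560 nm. Bidirectional fitting versus DMSO baseline.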

[14] = read-out: Thrombomodulin, THBD (gene 7056); experiment: BSK_3C_Thrombomodulin: BioMAP Diversity Plus: 3C Assay for Thrombomodulin Biomarker Activity (AID 2283029); settings: primary human endothelial cells (HUVEC); actives raise or lower the signal
Summary of the method: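 Read-out is ELISA of thrombomodulin on human umbilical vein endothelium 24 h after chemical dosing. Gain or loss of signal is scored relative to DMSO. Overt cytotoxicity is checked in parallel cultures by sulforhodamine B staining.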

[15] = read-out: Urokinase-type plasminogen activator receptor (uPAR), PLAUR (gene 5329); experiment: BSK_4H_uPAR: BioMAP Diversity Plus: 4H Assay for Urokinase-type plasminogen activator receptor (uPAR) Biomarker Activity (AID 2283030); settings: primary human endothelial cells (HUVEC); actives raise or lower the signal
Summary of the method: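 Human umbilical vein endothelial cells in the 4H system, 24 h after chemical dosing. Cell-surface uPAR measured by ELISA, fitted in both directions versus DMSO; cytotoxicity checked by SRB total protein in parallel cultures.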

[16] = read-out: Human Leukocyte Antigen - DR isotype (HLADR), HLA-DRA (gene 3122); experiment: BSK_BE3C_HLADR: BioMAP Diversity Plus: BE3C Assay for Human Leukocyte Antigen - DR isotype (HLADR) Biomarker Activity (AID 2283032); settings: primary human bronchial epithelial cells; actives raise or lower the signal
Summary of the method: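 ELISA read-out of HLA-DR on human lung bronchial epithelial primary cells, measured 24 h post-dosing. Both increases and decreases were scored relative to DMSO vehicle.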

[17] = read-out: Vascular cell adhesion molecule 1 (VCAM1), VCAM1 (gene 7412); experiment: BSK_4H_VCAM1: BioMAP Diversity Plus: 4H Assay for Vascular cell adhesion molecule 1 (VCAM1) Biomarker Activity (AID 2283033); settings: primary human endothelial cells (HUVEC); actives raise or lower the signal
Summary of the method: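 ELISA read-out of VCAM-1 on human umbilical vein endothelium 24 hours after chemical dosing; gain or loss of signal was fitted relative to DMSO, with sulforhodamine B staining of parallel cultures flagging overt cytotoxicity.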

[18] = read-out: Interferon-gamma inducible Protein 10 (IP10), CXCL10 (gene 3627); experiment: BSK_BE3C_IP10: BioMAP Diversity Plus: BE3C Assay for Interferon-gamma inducible Protein 10 (IP10) Biomarker Activity (AID 2283034); settings: primary human bronchial epithelial cells; actives raise or lower the signal
Summary of the method: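 Chemical is dosed onto human lung bronchial epithelial primary cells, cultures are incubated 24 h, and IP-10 is then quantified by ELISA. Gain or loss of signal is fitted in both directions relative to DMSO.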

[19] = BSK_3C_Vis: BioMAP Diversity Plus: 3C Assay for Morphology Visualization (AID 2283025); settings: primary human endothelial cells (HUVEC);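 note: fitted both ways so gain or loss versus DMSO counts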;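 for AC50: light microscopy image of cell morphology used as background control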
Summary of the method: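 Chemicals were added to primary human umbilical vein endothelium, cells were incubated 24 h, and morphology was then visualized by light microscopy. Gain or loss of signal was fitted bidirectionally relative to DMSO.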

[20] = read-out: Vascular endothelial growth factor receptor 2 (Homo sapiens) (UniProt P35968); experiment: BSK_4H_VEGFRII: BioMAP Diversity Plus: 4H Assay for Vascular endothelial growth factor receptor 2 (VEGFR2) Biomarker Activity (AID 2283031); settings: primary human endothelial cells (HUVEC); actives raise or lower the signal
Summary of the method: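 Primary human umbilical vein endothelial cells (4H system), 24 h exposure; cell-surface VEGFR2 measured by ELISA. Bidirectional fitting versus DMSO; cytotoxicity checked in parallel by SRB total-protein staining.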

Measured: AC50

Sequence of E-selectin (Homo sapiens) (P16581 whole entry, looked up): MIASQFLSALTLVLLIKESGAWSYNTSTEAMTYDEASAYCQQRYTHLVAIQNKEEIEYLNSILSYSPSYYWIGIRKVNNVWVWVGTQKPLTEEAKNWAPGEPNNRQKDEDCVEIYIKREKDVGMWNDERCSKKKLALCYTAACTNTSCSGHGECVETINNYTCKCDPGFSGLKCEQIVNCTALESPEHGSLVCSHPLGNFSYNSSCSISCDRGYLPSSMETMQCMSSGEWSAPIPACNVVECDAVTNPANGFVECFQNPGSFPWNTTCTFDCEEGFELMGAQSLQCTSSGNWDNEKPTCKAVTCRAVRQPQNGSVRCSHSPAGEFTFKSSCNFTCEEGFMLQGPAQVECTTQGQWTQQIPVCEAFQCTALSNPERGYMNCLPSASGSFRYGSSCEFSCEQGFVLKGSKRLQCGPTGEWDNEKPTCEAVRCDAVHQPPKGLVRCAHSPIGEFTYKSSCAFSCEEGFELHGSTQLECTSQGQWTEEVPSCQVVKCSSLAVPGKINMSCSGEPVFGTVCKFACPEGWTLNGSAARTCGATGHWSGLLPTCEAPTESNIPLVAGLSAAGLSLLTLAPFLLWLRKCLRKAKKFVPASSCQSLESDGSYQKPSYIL

On1ccccc1=S
inactive: [6] | [8]
active: [1] 18.3 µM | [2] 4.99 µM | [3] 28.8 µM | [4] 30.8 µM | [5] 12.9 µM | [7] 32 µM | [9] 29.7 µM | [10] 10.9 µM | [11] 11.8 µM | [12] 14.8 µM | [13] 9.28 µM | [14] 5.96 µM | [15] 19.8 µM | [16] 3.31 µM | [17] 14.8 µM | [18] 3.8 µM

O=C(O)c1cc(N=Nc2ccc(S(=O)(=O)Nc3ccccn3)cc2)ccc1O
inactive: [1] | [2] | [3] | [4] | [5] | [6] | [7] | [9] | [10] | [19] | [11] | [12] | [13] | [14] | [15] | [20] | [16] | [17] | [18]

CNS(=O)(=O)c1cc(C(=O)N2CCC(CCN3C4CCC3CC(n3c(C)nc5ccccc53)C4)(c3cccc(F)c3)CC2)c(Cl)cc1F (centres undefined)
inactive: [1] | [2] | [4] | [7] | [13] | [14] | [20] | [16] | [17] | [18]
active: [3] 33.7 µM | [5] 28.9 µM | [6] 29.4 µM | [9] 20.6 µM | [10] 20 µM | [19] 15.2 µM | [11] 13.2 µM | [15] 0.148 µM

Cn1cnc([N+](=O)[O-])c1Sc1ncnc2nc[nH]c12
active: [9] 19.9 µM and 12.6 µM and 14 µM | [14] 3.36 µM | [17] 8.19 µM and 9.52 µM
inactive: [1] | [2] | [3] | [4] | [5] | [6] | [7] | [10] | [11] | [13] | [14] | [15] | [20] | [17] | [18]

CCCCC(CC)COC(=O)c1ccc(C(=O)OCC(CC)CCCC)cc1 (centres undefined)
inactive: [1] | [2] | [3] | [4] | [5] | [6] | [7] | [9] | [19] | [11] | [12] | [13] | [14] | [15] | [20] | [16] | [17] | [18]

Cn1c(=O)cc(Oc2ccc(F)cc2F)c2cnc(NCC(C)(C)O)nc21
inactive: [1] | [2] | [4] | [7] | [8] | [9] | [10] | [11] | [13] | [15] | [20] | [16] | [17] | [18]
active: [3] 3.14 µM | [5] 3.11 µM | [6] 1.91 µM | [14] 4.61 µM
